Source: PubChem BioAssay (EPA / NIEHS)
Calls of active or inactive are those of the source. The calls were made as follows: active = hit-call score of the fitted dose curve at least 0.9, where 1 is the maximum; inactive = score below 0.9.

Test: ATG_GATA_CIS: Attagene CIS-FACTORIAL HepG2 Assay for human GATA Binding Protein (AID 2282944)
Settings: HepG2 GATA cis-element reporter, Attagene multiplex mRNA; actives raise or lower the signal
Protocol: ATG_CIS is a cell-based, multiplexed-readout assay that uses HepG2, a human liver cell line, with measurements taken at 24 hours after chemical dosing in a 24-well plate.ATG_GATA_CIS is one of 52 assay component(s) measured or calculated from the ATG_CIS assay. It is designed to make measurements of mRNA induction, a form of inducible reporter, as detected with fluorescence intensity signals by Reverse transcription polymerase chain reaction (RT-PCR) and Capillary electrophoresis technology.Data from the assay component ATG_GATA_CIS was analyzed into 1 assay endpoint. This assay endpoint, ATG_GATA_CIS, was analyzed with bidirectional fitting relative to DMSO as the negative control and baseline of activity. Using a type of inducible reporter, measures of mRNA for gain or loss-of-signal activity can be used to understand the reporter gene at the transcription factor-level as they relate to the gene GATA1. Furthermore, this assay endpoint can be referred to as a primary readout, because this assay has produced multiple assay endpoints where this one serves a reporter gene function. To generalize the intended target to other relatable targets, this assay endpoint is annotated to the dna binding intended target family, where the subfamily is GATA proteins.
Human liver HepG2 cells are transiently transfected with multiple reporter transcription units (MRTUs) in 6-well plates using FuGene 6 reagent (Roche; 3 ml FuGene/1 mg DNA). The MRTU constructs are regulated by a cis-regulating element (promoter). […] A major difference between the CIS and TRANS system is that in CIS activities of endogenous TFs are measured, whereas the TRANS assay evaluates changes in activities of exogenous, chimeric NR-Gal4 proteins. […] At the end of 24 hour incubation, total RNA was isolated using TriZol reagent (Invitrogen). The isolated RNA is then reverse-transcribed using oligo(dT) primer and Mo-MLV reverse transcriptase (Invitrogen) with DNAse I (Ambion) treatment for 30 min. The one-tenth of the produced cDNA was amplified by PCR using Taq DNA polymerase (Invitrogen) and two reporter sequence-specific primers. The PCR products were fluorescently labeled by primer extension with 6-arboxyfluorescein (6-FAM) 5'-labeled reporter sequence-specific primer (2 min at 95 C, 20 s at 68 C and 10 min at 72 C) and these products were digested with 5U of HpaI (New England Biolabs) for 2h at 37 C. The fragments were purified using Qiaquick PCR columns (Qiagen), analyzed on an ABI 3130xL genetic analyzer (Applied Biosystems) with peak positions identified by using a set of X-rhodamine (ROX)-labeled MapMarker1000 molecular weight standards (BioVentures). The raw capillary electrophoresis data was processed using Attagraph software (Attagene).

Row | Structure (SMILES) | AC50 | outcome
1 | CCOC(=O)/C=C(C)/C=C/C[C@@H](C)CCCC(C)C | 158 µM (active) | 
2 | C[C@H]1CCCC(=O)CCC/C=C/c2cc(O)cc(O)c2C(=O)O1 |  | inactive
3 | Nc1cccc(Cl)c1 |  | inactive
4 | O=C(O)C(F)(F)C(F)(F)C(F)(F)C(F)(F)C(F)(F)C(F)(F)F |  | inactive
5 | COc1cc(-c2ccc(N)c(OC)c2)ccc1N |  | inactive
6 | CCCCCCCCCl |  | inactive
7 | CCC(C)(C)c1ccc(O)c(C(C)(C)CC)c1 |  | inactive
8 | CCCCCCCCSC(=O)Oc1cc(Cl)nnc1-c1ccccc1 | 149 µM (active) | 
9 | CCNc1nc(NC(C)(C)C)nc(SC)n1 |  | inactive
10 | Oc1c(I)cc(I)cc1I |  | inactive
11 | c1cc[c]([Hg][c]2ccccc2)cc1 |  | inactive
12 | CC(C#N)CCC#N (stereo not given) |  | inactive
13 | ClC1=C(Cl)[C@]2(Cl)[C@H]3[C@H]([C@H]4C=C[C@H]3C4)[C@@]1(Cl)C2(Cl)Cl |  | inactive
14 | O=C/C=C/c1ccccc1 |  | inactive
15 | COC(=O)c1sccc1S(=O)(=O)NC(=O)Nc1nc(C)nc(OC)n1 |  | inactive
16 | COc1ccc(C=O)cc1OC |  | inactive
17 | CCC(C)c1cccc(C(C)CC)c1O (stereo not given) |  | inactive
18 | c1ccc(N=NNc2ccccc2)cc1 |  | inactive
19 | CCCCCCCCC(=O)NCc1ccc(O)c(OC)c1 |  | inactive
20 | [O-][Cl+2]([O-])O |  | inactive

Row | Structure (SMILES) | AC50 | outcome
21 | CCOC(=O)Nc1cccc(OC(=O)Nc2ccccc2)c1 |  | inactive
22 | OCc1ccco1 |  | inactive
23 | O=C1CCCN1 |  | inactive
24 | C[C@]12CC[C@H](O)CC1=CC[C@@H]1[C@@H]2CC[C@]2(C)C(=O)CC[C@@H]12 |  | inactive
25 | CCOP(=S)(OCC)SCCS(=O)(=O)CC |  | inactive
26 | CC(C)(C)c1cc(O)ccc1O |  | inactive
27 | C[C@@H]1C[C@@H]([C@H](O)CC2CC(=O)NC(=O)C2)C(=O)[C@@H](C)C1 |  | inactive
28 | COP(=O)(OC)O/C(=C\Cl)c1cc(Cl)c(Cl)cc1Cl |  | inactive
29 | Cn1sc(Cl)cc1=O |  | inactive
30 | CN(CCCC(=O)c1cccnc1)N=O |  | inactive
31 | CCc1ccccc1N |  | inactive
32 | ClCC(Cl)CCl |  | inactive
33 | ClC(Cl)=C(Cl)C(Cl)=C(Cl)Cl |  | inactive
34 | CCSC(C)CC1CC(=O)C(C(CC)=NOC/C=C/Cl)=C(O)C1 (stereo not given) |  | inactive
35 | C=C(C)C#N |  | inactive
36 | CC(C)C1CCC(Cc2ccc(Cl)cc2)C1(O)Cn1cncn1 (stereo not given) |  | inactive
37 | CCC1(c2ccc(N)cc2)CCC(=O)NC1=O (stereo not given) |  | inactive
38 | Clc1ccc(COC(Cn2ccnc2)c2ccc(Cl)cc2Cl)cc1 (stereo not given) |  | inactive
39 | O=C1C(Cl)=C(Cl)C(=O)c2ccccc21 |  | inactive
40 | O=C(Cl)c1ccc(Cl)cc1 |  | inactive
